In the supplement of paper PMC3334620:
The full ranking holds about 33,000 sequences; the median of “E-score (-0.5 to 0.5)” is about -0.04, and the highest 2% start at about 0.36. Shown is part of a subset that was picked to be rich in the highest values.

Target: T1, Hmlalpha2 (UniProt P0CY09)
T1 sequence: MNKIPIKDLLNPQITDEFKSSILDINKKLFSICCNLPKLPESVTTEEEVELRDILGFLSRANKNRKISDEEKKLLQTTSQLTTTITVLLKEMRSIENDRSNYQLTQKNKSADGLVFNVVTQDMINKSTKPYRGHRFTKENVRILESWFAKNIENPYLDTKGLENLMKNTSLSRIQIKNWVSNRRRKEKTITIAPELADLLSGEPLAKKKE
Assay: PBM E-score (8-mer binding enrichment) (E-score (-0.5 to 0.5)); higher = stronger / more preferred TF binding
Details: protein concentration: 200 nM; construct: GST-full length
In short: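 Each ungapped eight-base word and its reverse complement, pooled, received an E-score from the Universal PBM Analysis Suite. Underlying scans, normalised with masliner, recorded fluorescent anti-GST bound to GST-tagged yeast transcription factors. These were applied at about 100-200 nM to universal all-10-mer Agilent arrays double-stranded by primer extension.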

Compared with AGCCACCG, CCCACCAC is higher in “PBM E-score” value: -0.248 for the first, -0.191 for the second.

Compared with ATACGCCA, AAATACAG is higher in “PBM E-score” value: -0.109 for the first, 0.172 for the second.

Going from AAATACAA to AAATACAT, the “PBM E-score” value rises from 0.347 to 0.441.

First: AAATACGT
Second: TCATACAA
The “PBM E-score” value of the first is higher: 0.246 for the first, 0.0397 for the second.

Compared with AAATACAC, CAATACAA is lower in “PBM E-score” value: 0.431 for the first, 0.256 for the second.

Compared with TAATACAA, AAATACTT is lower in “PBM E-score” value: 0.375 for the first, 0.208 for the second.

Going from CAATACAG to CAATACAC, the “PBM E-score” value rises from 0.0335 to 0.431.

Compared with CAATATAC, GTGGGACA is lower in “PBM E-score” value: 0.131 for the first, -0.0285 for the second.

Compared with AGCTGTTA, CGGTGCGA is lower in “PBM E-score” value: 0.0595 for the first, -0.141 for the second.

Going from CACTGTTA to ACGCTACG, the “PBM E-score” value falls from 0.0828 to 0.0651.

Compared with GACCGTCC, TAAGGCCA is higher in “PBM E-score” value: -0.302 for the first, 0.0046 for the second.

Going from TAAGCAGA to AGAATCTG, the “PBM E-score” value falls from 0.00375 to -0.187.

Compared with GGTGGACA, GAATACAA is higher in “PBM E-score” value: -0.0373 for the first, 0.352 for the second.

First: GAATACGC
Second: GAATACAC
The “PBM E-score” value of the first is lower: 0.357 for the first, 0.451 for the second.

Compared with CCAGGCAG, AGACCTGC is higher in “PBM E-score” value: -0.272 for the first, -0.0816 for the second.

Compared with CTTCGGCA, ACAAACAT is higher in “PBM E-score” value: -0.198 for the first, 0.305 for the second.

First: ATAAACAG
Second: CTAAACAC
The “PBM E-score” value of the first is lower: 0.0861 for the first, 0.296 for the second.

Going from GTAAAAAA to GTAAAAAC, the “PBM E-score” value rises from 0.286 to 0.385.

First: GTAAACAC
Second: AAAAACAT
The “PBM E-score” value of the first is higher: 0.416 for the first, 0.297 for the second.

Going from ATAAACAT to CTAAAAAC, the “PBM E-score” value falls from 0.383 to 0.0815.

Compared with ATAAACAA, GGAAACAC is lower in “PBM E-score” value: 0.323 for the first, 0.119 for the second.

Going from ATAAACAC to ATACCTCA, the “PBM E-score” value falls from 0.365 to -0.072.

First: AGCATTGC
Second: AGCGGGGA
The “PBM E-score” value of the first is higher: 0.0222 for the first, -0.24 for the second.

Compared with CGTTGAAA, TACGGCCA is lower in “PBM E-score” value: 0.0902 for the first, -0.262 for the second.

Going from GTAAACAA to CTAAACAA, the “PBM E-score” value falls from 0.37 to 0.0668.

Going from TTAAACAA to ATGCTAAG, the “PBM E-score” value falls from 0.274 to 0.027.

First: CGTCGAAC
Second: CGTGTGCA
The “PBM E-score” value of the first is lower: 0.0323 for the first, 0.0955 for the second.

First: GGGGTGTA
Second: CGTGTACA
The “PBM E-score” value of the first is lower: 0.0612 for the first, 0.467 for the second.

Compared with AGTGTGTC, CGTGTGTC is higher in “PBM E-score” value: 0.174 for the first, 0.2 for the second.

Going from AGTGTGTG to GGTGTGCA, the “PBM E-score” value falls from 0.127 to -0.155.

Compared with CGTGTGTA, CGTGTACC is lower in “PBM E-score” value: 0.413 for the first, 0.326 for the second.

Going from AGTGTACA to AGTGTGTA, the “PBM E-score” value rises from 0.301 to 0.395.

Going from GGTGTGTA to CCGGACGA, the “PBM E-score” value falls from 0.423 to -0.0406.

Going from ATGGGAAT to CAGCACCG, the “PBM E-score” value falls from 0.0681 to -0.189.

Going from GCGCGGTA to ACCTGCAG, the “PBM E-score” value falls from 0.0518 to -0.0825.

Going from AAGCAGGG to CGTGTATA, the “PBM E-score” value rises from -0.116 to 0.452.

Compared with GGTGTATA, CGTGTATC is higher in “PBM E-score” value: 0.0823 for the first, 0.332 for the second.

Going from GGTCTATA to ATATACAT, the “PBM E-score” value rises from 0.121 to 0.435.

Compared with ATATACAA, ATATACAC is higher in “PBM E-score” value: 0.343 for the first, 0.422 for the second.

Going from GTATATAC to ATATACAG, the “PBM E-score” value falls from 0.155 to 0.131.

Going from GTATACAA to GTATACAC, the “PBM E-score” value rises from 0.291 to 0.416.

Going from ATATATAC to CTATACAC, the “PBM E-score” value falls from 0.345 to 0.213.

Compared with AAGGTAAC, CACGCCCC is lower in “PBM E-score” value: 0.0918 for the first, 0.0158 for the second.

Going from ACTTGAGG to CATGTGTC, the “PBM E-score” value rises from -0.203 to 0.152.

First: AATGTGTG
Second: AATGTGTC
The “PBM E-score” value of the first is lower: 0.0802 for the first, 0.0899 for the second.

Compared with GATGTGGA, GATGTGTA is higher in “PBM E-score” value: -0.0421 for the first, 0.38 for the second.

Compared with CATGTGGA, GATGTGCA is lower in “PBM E-score” value: 0.144 for the first, -0.091 for the second.

Going from CATGTGTA to AATGTGTA, the “PBM E-score” value falls from 0.427 to 0.371.
